Results from PubChem BioAssay AID1053188 (Broad Institute, 2014).
Several values for one entry are separate records, joined by “and”; a condition that tells them apart may be missing. Equal values may be shown once. Among all 83,000 compounds or so, about 780 (0.94%) were called active.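 How the source made its calls: active means mean inhibition of at least 50% with a set share of replicates also reaching that level; inconclusive means no clear call, values can overlap the other calls; inactive means the rest.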 The entries come from a sample that favours actives as a whole.

Assay: inhibitors of CD40-induced NF-kB signaling, primary screen, BL2 cells, luciferase reporter, single point (AID 1053188);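 further: 0% = neutral control wells and 100% = IKK inhibitor VII at 50 µM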
Details: CD40L-induced, 4 h, hits give high values; at 10 µM unless noted

inhibition, active:
N#C[C@H]1[C@H](c2ccc(C#Cc3ccc(F)cc3)cc2)[C@@H](CO)N1C(=O)C1CCCC1 58.9%, O=C(Nc1ccccc1)c1nnsc1S(=O)(=O)c1ccc(Cl)cc1 96.6%, Cc1ccc(-c2ccccc2[C@H]2[C@@H](C#N)N(c3ncc(-c4ccccc4)s3)[C@@H]2CO)cc1 50.1% [at 25 µM], COc1cccc(CNCCc2c[nH]c3ccccc23)c1OCc1ccccc1F 70.6%, COc1ccc2c(c1)c(=Cc1ccc(N(C)C)cc1)c1cc(-c3ccccc3)[n+](C)n12 104%, Oc1c(Cl)cc(Cl)c(Cl)c1Cc1c(O)c(Cl)cc(Cl)c1Cl 90.9%, COc1ccc2c(c1)c1ncn(Cc3ccccn3)c(=O)c1n2C 56.2%, Cc1noc(C)c1S(=O)(=O)Nc1ccc2c(c1)C(=O)N([C@@H](C)CO)C[C@H](C)[C@@H](CN(C)C(=O)Nc1cccc3ccccc13)OCCCC[C@H](C)O2 48% [at 25 µM], N#C[C@@H]1[C@H](c2ccc(C#CC3CCCCC3)cc2)[C@@H](CO)N1S(=O)(=O)c1ccccc1 51.3%, c1c2c(cc3sc(N4CCCCC4)nc13)OCCO2 99.7%, Cc1ccsc1C(=O)OCC(=O)c1cc(C)n(CC2CCCO2)c1C (stereo not drawn) 94%, CN(C)CCNC(=O)c1ccc(Cl)c2cc3ccccc3nc12 80.1%, O=C(COC(=O)c1ccccc1)c1ccc2c(c1)OCCO2 101%, N#C[C@@H]1N[C@@H](CO)[C@@H]1c1ccc(C#Cc2ccccc2F)cc1 -72.6% [at 25 µM]

inhibition, inactive:
Cc1ccc(S(=O)(=O)N2CCN(C(=O)Cc3sc(C)nc3-c3ccc(F)cc3)CC2)c(C)c1 -8.23%, CCCNC(=O)C1CC(=O)N(c2ccc(OCc3ccccc3)cc2)C1 (stereo not drawn) -7.3%, O=C(COC(=O)c1ccccn1)NNC(=O)c1ccc([N+](=O)[O-])cc1 0.903%, CC(C)(Oc1ccc(Cl)cc1)C(=O)OCC(=O)NCCc1ccc(S(N)(=O)=O)cc1 11.6%, Fc1ccccc1COc1ccccc1CNCc1ccncc1 0.766%, Fc1ccc(-c2ccc(NCCN3CCOCC3)nn2)cc1 -11.3%, O=C(NCCCN1CCCC1=O)c1ccc(S(=O)(=O)Nc2ccccc2)cc1 4.15%, COc1ccccc1C(=O)NC(CCSC)C(=O)NNC(=O)c1ccccc1C (stereo not drawn) 0.904%, CN(c1nc2ccccc2n2c(-c3ccco3)nnc12)S(=O)(=O)c1ccccc1 1.82%, Cc1cc2ccccc2n1CCC(=O)O 4.73%, CS(=O)(=O)N1[C@H](C#N)[C@H](c2ccc(C#CC3CCCC3)cc2)[C@H]1CO -13.6% [at 25 µM], CCC(=O)N1[C@@H](CO)[C@@H](c2ccc(C3=CCCC3)cc2)C12CN(C(=O)COC)C2 -9.07% [at 25 µM], CC(C)N(Cc1nnc(-c2ccc(Cl)cc2)o1)C(=O)C1=COCCO1 3.68%, CCN(Cc1ccccc1)S(=O)(=O)c1cc2c3c(c1)CCN3C(=O)CC2 12.8%, Cc1ccnc(Nc2nc3ccccc3s2)n1 -62.3%, O=C(Nc1ccc(N2CCCCC2)cc1)c1cc(S(=O)(=O)N2CCOCC2)ccc1F -16.8%, N#C[C@@H]1[C@H](c2ccc(C#Cc3ccccc3F)cc2)[C@H](CO)N1C(=O)C1CCCCC1 6.32%, CCn1cc(-c2cc(C(=O)O)on2)c(C)n1 8.77%, OCCN1CCN(CCO)C1=S 4.32%, O=C(CSc1nnc(-c2ccc([N+](=O)[O-])cc2)o1)Nc1ccccn1 -47.6%, COc1ccc(CN2CCC(c3nc4ccc(Cl)cc4[nH]3)CC2)cc1 7.72%, CC1Cc2ccccc2N1S(=O)(=O)c1cccc(C(=O)NCC(c2ccco2)N2CCCC2)c1 (stereo not drawn) 8.41%, Cc1cccc(CN2CCN(Cc3cnn(-c4ccccc4F)c3)CC2CCO)n1 (stereo not drawn) -1.95%, CCc1noc(C)c1C(=O)N1CCN(S(=O)(=O)c2cccc(C(F)(F)F)c2)CC1 1.62%, O=C(O)C(c1cccs1)C1(O)CCCCC1 (stereo not drawn) 6.28%, N#C[C@@H]1N[C@H](CO)[C@@H]1c1ccc(/C=C/c2ccccc2)cc1 -33.7% [at 25 µM], O=C(Cc1ccc(Cl)cc1)c1ccccc1 -54.5%, CN(C)CCNC(=O)Nc1cccc(Cl)c1Cl 7.22%, NC(=O)COC(=O)c1sc2cc(F)ccc2c1Cl -6.93%, COc1cc(C(=O)Nc2ncccc2C)ccc1OCC(=O)N1CCOCC1 6.83%, c1ccc(CNCc2ccc(CNCc3ccccc3)cc2)cc1 -8.05%, CCN1CC(CN(C)Cc2nc(-c3ccc(Cl)cc3)no2)CC1=O (stereo not drawn) 2.41%, CC(C)NC(=O)N(C)C[C@H]1OCc2ccccc2-c2c(n(C)c3ccccc23)C(=O)N([C@H](C)CO)C[C@@H]1C -3.58%, CSCCC(NC(=O)c1ccco1)C(=O)NCCc1ccc(F)cc1 (stereo not drawn) 0.567%, CCOC(=O)C1(C)NC(c2ccco2)C2C(=O)N(c3ccccc3)C(=O)C21 (stereo not drawn) -6.84%, N#C[C@@H]1[C@@H](c2ccc(C#Cc3cccc(F)c3)cc2)[C@@H](CO)N1C(=O)C1CCC1 -11.1%, O=C(Nc1ccc2c(c1)OCCO2)C1CCCN(c2ncccn2)C1 (stereo not drawn) -6.73%, O=C(OCC(=O)N1CCCC1=O)c1cc(S(=O)(=O)N2CCOCC2)ccc1Cl 17.8%, COc1ccc(C(=O)Nc2cc(C)ccc2NC(=O)COc2ccccc2)cc1 -29.7%, CCC(=O)N1CC2(CCN(Cc3ccc(Cl)cc3)CC2)c2c(n(C)c3cc(OC)ccc23)[C@@H]1CO 4.53% [at 25 µM], CCCN1[C@H](CO)[C@H](c2ccc(C#CC3CCCCC3)cc2)[C@@H]1CNC(=O)C1CC1 -8.21% [at 25 µM], Cc1ccsc1C(=O)OCC(=O)c1cc2ccccc2o1 -95.3%, C[C@@H]1CC=CC[C@@H](c2ccccc2)NC(=O)[C@H](C)N(C)C(=O)c2ccccc2O1 (mixture of isomers) 8.95% [at 25 µM], COc1ccccc1CNC(=O)COC(=O)CNS(=O)(=O)c1ccc(NC(C)=O)cc1 5.75%, O=C(COC(=O)c1ccc(Oc2ccccc2)cc1)Nc1nnc(-c2ccccc2)o1 -10.4%, COc1cccc(NC(=O)CN(C)CC(=O)Nc2ccc3c(c2)CCC3)c1 8.15%, COc1ccccc1C(=O)NC(CCSC)C(=O)N1CCN(C(C)=O)CC1 (stereo not drawn) 7.42%, O=C(Cc1ccccn1)N1CC(=O)N2[C@H](CO)[C@@H](c3ccc(C#CC4CCCC4)cc3)[C@H]2C1 -16.2%, Cn1cnc(S(=O)(=O)N2CCCCN3[C@@H](CO)[C@@H](c4ccc(C#CC5CCCC5)cc4)[C@@H]3C2)c1 2.82% [at 25 µM], CCOC(=O)C(CC)/C(C)=N\NC(=O)c1cccc(C)c1 (stereo not drawn) -2.97%, Cc1ccc(S(=O)(=O)NCCC(=O)NCc2ccc(Cl)cc2)cc1C 0.373%, CC(=O)Oc1ccc(-c2cccc(C(=O)N3CCCCC3)c2)cc1 -16.5%, CCCn1c(N)c(C(=O)CSc2nc3ccccc3c(=O)n2-c2ccc(OC)cc2)c(=O)[nH]c1=O -0.2%, O=C(Nc1cccc(-c2cscn2)c1)C1CCN(Cc2ccsc2)CC1 -0.734%, CC(=O)c1cc(C#N)c(N2CCCCC2)nc1C 12.8%, O=C(NNC(=O)C1CCN(c2ncccn2)CC1)c1ccccc1 16.9%, CC(C)(C)NC(=O)NC(=O)COC(=O)Cc1ccc(Cl)cc1Cl 15.3%, Cc1nnc(CN(C)Cc2cn[nH]c2-c2ccc(-c3ccccc3)cc2)o1 -39%, O=C(CCC(=O)c1cccs1)NC1CCCCCC1 -60%, O=[N+]([O-])c1cccc(C2=NCCS2)c1 9.1%, O=C(Nc1nnc(Cc2ccccc2)s1)c1cnccn1 -14%, CCNC(=O)C1(C)CCCN1C(=O)c1ccc(N(C)C)cc1 (stereo not drawn) -1.06%, Cc1cc(C)c2nc(N3CCC(C(=O)NCCN4CCOCC4)CC3)sc2c1 -16.5%, CCC1CCC2(CC1)NC(=O)N(CC(=O)Nc1ccc(OC)cc1)C2=O (stereo not drawn) -0.377%, N#C[C@@H]1[C@H](c2ccccc2-c2ccccc2)[C@H](CO)N1c1ncc(-c2ccccc2)s1 -4.27% [at 25 µM], COc1ccccc1C(=O)NC(=O)COC(=O)C1CC1 -63%, CN1C(=O)c2cc(NC(=O)c3cccc(F)c3)ccc2OC[C@@H]2O[C@@H](CC(=O)NCC3CCCCC3)CC[C@H]21 28.6% [at 25 µM] and 23.2% [at 25 µM], COc1ccc(CCNC(=O)CN(c2ccccc2)S(=O)(=O)c2ccccc2)cc1 11.3%, CCOC(=O)C1(Cc2cccc(OC)c2)CCN(Cc2csc(C(C)=O)c2)CC1 21.6%, CCN1CCN(c2ccc(S(=O)(=O)N3CCCCC3)cc2NC(=O)c2cccc(NC(C)=O)c2)CC1 1.54%, Cc1cccc(-c2ccccc2[C@@H]2[C@H](C#N)N(c3ncc(-c4ccccc4)s3)[C@H]2CO)c1 -6.41% [at 25 µM], C=C(C)C[C@H]1CCn2cc(nn2)COCCNC1=O 4.24% [at 25 µM], Cc1cc(C(=O)COC(=O)CNC(=O)c2ccc(F)cc2)c(C)n1Cc1ccco1 29.3%, O=C(Nc1ccc(Cl)cc1)Nc1nnc(/C=C/c2ccccc2)s1 -0.929%
